Rows were chosen to be rich in hits. Some 21% of all compounds tested hit in one or more screens of this group.
Pf growth 48h = P. falciparum growth inhibition at 48 hours (one generation) | 310,000 compounds, 5.9% hits | AID 504832 | P. falciparum luciferase growth in erythrocytes, 48 h | Potency, µM (series often up to 28.7 µM), inactives show at the highest dose activity change, negative = inhibition, most hits filed as inhibitors; further: potency means the concentration at half of the fitted maximal effect; on the % scale 0 is the no-effect control and ±100 the full control effect
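Luminescence readout; reporter = integrated firefly luciferase in P. falciparum. RBC culture at 2% hematocrit, 0.1% parasitemia final, 37 C/5% CO2; decreased signal taken as growth inhibition.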
HCV inhibitor = inhibitors of hepatitis C virus infection; Huh7.5.1 HCVcc-Cre infection, luciferase reporter, 44 h; Potency, µM (series often up to 41.8 µM), without a hit: top-dose activity change, negative = inhibition, hits mostly inhibitors; 340,000 compounds, 3.4% hits; AID 651820; further: potency means the concentration at half of the fitted maximal effect; on the % scale 0 is the no-effect control and ±100 the full control effect
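After 44 h co-culture of compound, cells and HCVcc-Cre (~0.5 moi), substrate is added for 15 min at room temperature and luciferase measured over 15 sec. Cells were seeded at 1,000/well and pre-cultured 4 h.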
HCMV inh = inhibitors of human cytomegalovirus; HFF cells, HCMV-luciferase reporter, 72 h; hits give low values; activity change, negative = inhibition, % at 57.5 µM; 410,000 compounds, 4.5% hits; AID 1259415; in the data active means activity change below about -60%; inconclusive means no clear call, values can overlap the other calls; inactive means above about -39%; further: on the % scale 0 is the no-effect control and ±100 the full control effect
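Steps: HFFs plated, 16 h 37C; compounds added; HCMV-luciferase added to MOI 1 PFU/cell; 72 h 37C; OneGlo reagent, 5 min room temperature; luminescence read, normalized to controls.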
CHX counter = counter-screen hit for Shiga toxin inhibitors, cycloheximide | cell reporter, cycloheximide protein synthesis inhibition counterscreen | max response, % | 300,000 compounds, 12% hits; in the data active means max response mostly above about 13%, no sharp cut-off; inactive means mostly below about 14%; further: read at 38.3 µM for the half of the compounds with a filed dose; 0% is about no effect
Shiga toxin inh = blocks Shiga toxin action in Vero cells. AID 2315. Vero cells, Shiga toxin protein synthesis inhibition reporter. inhibition, % at 38.7 µM. 290,000 compounds, 9.2% hits; in the data active means inhibition mostly above about 28%, no sharp cut-off; inactive means mostly below about 43%; further: 0% is about no effect
Pf growth 96h = inhibits malaria parasite growth, 96 h | P. falciparum luciferase reporter growth, 96 h | Potency, µM (top dose mostly 28.7 µM), for the others: at the highest dose activity change, negative = inhibition, hits mostly inhibitors | 320,000 compounds, 6.9% hits | AID 504834; further: potency means the concentration at half of the fitted maximal effect; on the % scale 0 is the no-effect control and ±100 the full control effect
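Plates of compound plus infected erythrocytes (2% hematocrit, 0.05% parasitemia final) incubate 96 hours, 37 C, 5% CO2. Detection reagent added; reduced luminescence from the parasites' luciferase reporter flags inhibition.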
* marks the source's active call; other numbers are inactive results; ! = not confirmed by another sample; [ ] = another dose, or the depositor's remark. Unless noted, the call rests on the fitted dose curve; in most records, active means well fitted inhibition curve with a large enough effect; inconclusive means small, poorly fitted or top-dose-only effect, or another doubt; inactive means no such curve, though single readings can be large or run the other way.

For CCOC(=O)c1c(SCC(=O)Nc2nc3ccc(C)cc3s2)nc(=O)[nH]c1C the results were HCMV inh 13.
Screening O=C(NCc1cccnc1)c1nc(-c2ccc(C(F)(F)F)cc2)no1 returned Pf growth 48h -4%[5.75 µM], HCV inhibitor inconclusive, HCMV inh -61*, CHX counter -2, Shiga toxin inh -6 and Pf growth 96h 11%.
For O=C(CNC(=O)N1CC(=O)Nc2ccccc21)NCc1ccccc1 the results were Pf growth 48h 2%, HCV inhibitor 19%, HCMV inh 7, CHX counter -3, Shiga toxin inh -13 and Pf growth 96h -14%.
For CCOc1ccc(CCNC(=O)CCCn2c(=O)c3cccn3c3cccnc32)cc1 the results were HCMV inh 3.
Screening O=c1[nH]c(C2CCN(S(=O)(=O)c3ccccc3)CC2)nc2c1nnn2Cc1ccccc1 returned Pf growth 48h inconclusive, HCV inhibitor 0%, HCMV inh 11, CHX counter -2, Shiga toxin inh 20 and Pf growth 96h 72%.
`O=C1CCC[C@H]2[C@@H](Cc3ccccc3)[C@@H](NS(=O)(=O)c3ccc4ccccc4c3)CC[C@]23CCCN13` gave HCMV inh 3.
CCOC(=O)c1sc(NC(=O)CSc2nnnn2-c2ccccc2)c(C(=O)OCC)c1C was read as Pf growth 48h -5%, HCV inhibitor 0%, CHX counter -1, Shiga toxin inh 0 and Pf growth 96h -12%.
For CC1(OC(=O)C2CCCC2)C(=O)C=C2C=C(c3ccsc3)N(C3CCCC3)C=C2C1=O (centres undefined) the results were Pf growth 48h inconclusive, HCV inhibitor 19%, HCMV inh -6, CHX counter -2, Shiga toxin inh -5 and Pf growth 96h 10µM*.
Screening CCOc1ccccc1OCC(=O)Nc1cc(S(=O)(=O)N2CCCCC2)ccc1N1CCN(CC)CC1 returned Pf growth 48h 10µM*, HCV inhibitor inconclusive, HCMV inh 2 and Pf growth 96h 3.3µM*.
For Cc1ccc(C(=O)CSc2nc(-c3ccccc3)ccc2C#N)cc1 the results were Pf growth 48h 32%, HCV inhibitor -12%, HCMV inh -25, CHX counter -2, Shiga toxin inh 18 and Pf growth 96h 30%.
Cc1c(CCOC(=O)c2ccc(N3CCOCC3)c([N+](=O)[O-])c2)sc[n+]1CC#N was read as Pf growth 48h 95%, HCV inhibitor 16µM*, HCMV inh -36, CHX counter 15, Shiga toxin inh 14 and Pf growth 96h inconclusive.
`COCc1[nH]nc2c1C(c1ccc(OC)cc1)C(C#N)=C(N)O2` (centres undefined) gave Pf growth 48h -6%, HCV inhibitor 4%, HCMV inh -14, CHX counter -1, Shiga toxin inh 19 and Pf growth 96h 1.3µM*.
For Cc1ccc2nc(NC(=O)c3ccc(NS(=O)(=O)c4cccs4)cc3)sc2c1 the results were Pf growth 48h inconclusive, HCV inhibitor -9%, HCMV inh -31, CHX counter 29*, Shiga toxin inh 15 and Pf growth 96h 0.47µM*.
For CC(C)(C)C(=O)Nc1ccc(C(=O)OC2CCCCC2)cc1 the results were Pf growth 48h 128%, HCV inhibitor inconclusive, CHX counter 50* and Shiga toxin inh 102*.
For CCCS(=O)(=O)N1CCC(C(=O)NCCN2CCC(Cc3ccccc3)CC2)CC1 the results were Pf growth 48h 4.1µM*, HCV inhibitor -15%, HCMV inh -30, CHX counter 6, Shiga toxin inh 1 and Pf growth 96h 2%.
O=C(Nc1ccc(F)cc1F)c1ccc2c(O)c(S(=O)(=O)c3ccc(Cl)cc3)c(=O)[nH]c2c1 was read as HCMV inh -5.
Screening CC(=O)Nc1ccc(NC(=O)COc2ccc(S(=O)(=O)N3CCCC3)cc2)cc1 returned Pf growth 48h inconclusive, HCV inhibitor -15%, HCMV inh -2, CHX counter -1, Shiga toxin inh -17 and Pf growth 96h inconclusive.
For CCc1ccc(CN(C)C(=O)C2=CC=CN3CCS(=O)(=O)N=C23)cc1 the results were Pf growth 48h 3%, HCV inhibitor inconclusive, HCMV inh -19 and Pf growth 96h 45%.
COc1ccc(C(=O)COC(=O)c2ccc(NC(C)=O)cc2)cc1[N+](=O)[O-] was read as Pf growth 48h 7%, HCV inhibitor -7%, HCMV inh 25, CHX counter 6, Shiga toxin inh -3 and Pf growth 96h inconclusive.
`CCCCn1c(-c2ccncc2)nc2c1c(=O)[nH]c(=O)n2CC(C)C` gave Pf growth 48h inconclusive, HCV inhibitor 0%, HCMV inh -2, CHX counter -3, Shiga toxin inh 9 and Pf growth 96h inconclusive.
For CCc1nnc(NS(=O)(=O)c2ccc(NC(=O)CCC(=O)O)cc2)s1 the results were Pf growth 48h -4%, HCV inhibitor 9%, HCMV inh -8, CHX counter 0, Shiga toxin inh -10 and Pf growth 96h -16%.
`CC(=O)NCCC(=O)Nc1cccc(S(=O)(=O)N(C)c2ccccc2)c1` gave Pf growth 48h inconclusive, HCV inhibitor 6%, HCMV inh -36, CHX counter -3, Shiga toxin inh 1 and Pf growth 96h -9%.
For CN(C)C(=O)CSc1n[nH]c(=O)n1CCc1ccccc1 the results were Pf growth 48h 9%, HCV inhibitor inconclusive, HCMV inh -39, CHX counter -2, Shiga toxin inh -4 and Pf growth 96h 19%.
O=C(c1ccc(Br)o1)N1CCN(Cc2ccccc2Cl)CC1 was read as Pf growth 48h 12µM*, HCV inhibitor -8%, HCMV inh 45, CHX counter 6 and Pf growth 96h inconclusive.
`CC(=O)NC1C(OCc2ccccc2)OC2COC(C)(C)OC2C1O` (centres undefined) gave Pf growth 48h 8%, HCV inhibitor 8%, HCMV inh -37, CHX counter -1, Shiga toxin inh 19 and Pf growth 96h 50%.
COc1ccccc1C(=O)NCC(=O)N/N=C(\C)Cc1ccccc1 was read as Pf growth 48h 4%, HCV inhibitor -2%, HCMV inh -30, CHX counter -3, Shiga toxin inh -1 and Pf growth 96h 55%.
Cc1cccc(N(Cc2ccccc2)C(=O)Cc2ccc(S(=O)(=O)N3CCOCC3)s2)c1 was read as Pf growth 48h 13µM*, HCV inhibitor -12%, HCMV inh -16 and Pf growth 96h inconclusive.
Cc1cccc(Nc2nnc(SCC(=O)Nc3ccccc3[N+](=O)[O-])s2)c1C was read as Pf growth 48h inconclusive, HCV inhibitor inconclusive, HCMV inh -1, CHX counter 27*, Shiga toxin inh 43 and Pf growth 96h inconclusive.
For O=C(/C=C/NNC(=O)c1ccccc1)c1ccccc1 the results were HCV inhibitor inconclusive, HCMV inh -16, CHX counter 27*, Shiga toxin inh 20 and Pf growth 96h 5%.
Screening Cc1cccc(N=N/C(=C\O)C(=O)c2cccs2)c1 returned Pf growth 48h inconclusive, HCV inhibitor inconclusive, HCMV inh -5, CHX counter 35*, Shiga toxin inh 93* and Pf growth 96h 12µM*.
`O=C(c1cccs1)N1CCN(S(=O)(=O)c2ccc(F)cc2)CC1` gave Pf growth 48h -3%, HCV inhibitor 0%, HCMV inh -34, CHX counter -7, Shiga toxin inh -2 and Pf growth 96h 0.47µM*.
Screening Nc1ccc2nc(C(F)(F)F)[nH]c2c1 returned Pf growth 48h 3%, HCV inhibitor 26%, HCMV inh -10, CHX counter 0, Shiga toxin inh -6 and Pf growth 96h 31%.

Bioassay records as filed in PubChem.
